Test results as given in PubChem BioAssay (NCATS).
Inconclusive results are not listed. Entries that show only a call come without a potency. Activity calls are given as the source filed them. The call rests on the fitted dose curve; in most records, active means well fitted inhibition curve with a large enough effect; inconclusive means small, poorly fitted or top-dose-only effect; inactive means no such curve, though single readings can be large or run the other way. *1 amine or outer side, *2 acyl side, *3 side chain or, on linkers, in order; H or OH if unused. Where a SMILES comes first, the peptide text is derived from it. Bridges are numbered along the chain shown (N, C = ends). [ ]: non-standard residue; d: D form. The star is where a group is joined. ξ: configuration not given here. ξhTyr(3S-OH,4S-OH,3'-OSO3H) = NC(C(=O)O)[C@H](O)[C@@H](O)c1ccc(O)c(OS(=O)(=O)O)c1; Orn(4R-OH,5R-OH) = O=C([C@H](C[C@@H](O)[C@@H](O)N[*:3])N[*:1])[*:2]; X2 = CCCCCOc1ccc(-c2cc(-c3ccc(C(=O)*)cc3)no2)cc1; X3 = C[C@H]1CN([*:1])C(C(=O)[*:2])[C@H]1O; ξGln(3R-OH) = NC(=O)C[C@@H](O)C(N)C(=O)O; ξPro(4R-OH) = O=C(O)C1C[C@@H](O)CN1; ξThr(3R) = C[C@@H](O)C(N)C(=O)O

test system: Zika virus NS2B-NS3 protease (unlinked complex); experiment: Primary screen GU Rhodamine qHTS for Zika virus inhibitors: Unlinked NS2B-NS3 protease assay (AID 1347159); conditions: Recombinant ZIKV NS2B-NS3 protease, Rhodamine110 substrate fluorescence; series mostly up to 107 µM; further: nearly all actives have a fitted effect of over 60% in size
From the text: Avindra Nath, Ph.D., National Institute of Neurological Disorders and Stroke (NINDS), Bethesda, MD
Radhakrishnan Padmanabhan, Ph.D., Georgetown University (GU), Washington D.C.
Zika Virus causes congenital defects, including microcephaly and is associated with Guillain-Barre syndrome, eningoencephalitis and myelitis in infected adult. […] Using a target-based approach, we hope to establish a screening paradigm to uncover novel, cell-active NS2B-NS3 protease (Zika Virus) specific inhibitors from NCATS' collection of small molecules using qHTS.
Four assay panel was created to identify potential Zika Virus inhibitors. Namely, (1) GU unlinked NS2B-NS3 AMC tagged protease qHTS, (2) GU unlinked NS2B-NS3 Rhodamine tagged protease qHTS, (3) NINDS linked NS2B-NS3 AMC tagged protease qHTS, (4) NINDS linked NS2B-NS3 Rhodamine tagged protease qHTS. Active compounds were re-acquired and re-screened to confirm inhibition. Inhibitors were further screened against various confirmatory and counterscreens in dose response format.
Early Translation Branch (ETB)
National Center for Advancing Translational Sciences (NCATS), Rockville, MD
National Institute of Health (NIH), Bethesda, Maryland
Padmanabhan lab provided the NS2B hydrophilic domain and NS3 protease domain in a noncovalent complex used for the unlinked assay. Control compound aprotinin is obtained from Thermo Scientific (#78432; Waltham, Massachusetts). Rhodamine110 substrate ([N-Cbz]-Nle-Lys-Arg-Arg-Rhod110-Arg-Arg-Lys-Nle-[N-Cbz]) was purchased from either Genscript or Bachem.
1536-well Protease (Rhodamine110 Substrate) Assay:
Briefly, 3 microL of enzyme (25 nM final concentration), in assay buffer (10 mM Tris-HCl pH 8.0 with 0.01% Tween 20) were dispensed into a 1,536-well solid-bottom black plate (Greiner Bio One, Monroe, NC). Twenty-three nL of compounds (final concentration range 7.28 nM to 114 microM) or control Aprotinin (final concentration range 3.47 nM to 114 microM) were transferred via Wako Pin-tool (Wako Automation, Richmond, VA). Samples were incubated (room temperature, protected from light) for 15 minutes followed by a 1 microL Rhodamine110 substrate addition (1.5 microM final concentration). Plates were then immediately read on a ViewLux High-throughput CCD imager (PerkinElmer, Waltham, MA) equipped with FITC fluorescence optics (480(20) nm excitation, 540(25) nm emission), then incubated (room temperature, protected from light) for 15 minutes (~15% conversion). The change in fluorescence intensity over the 15-minute reaction period was normalized against no-inhibitor and no-enzyme controls and the resulting percent inhibition data were fitted to a 4-parameter Hill equation. Aprotinin was used as intraplate control.
Potency means the concentration at half of the fitted maximal effect.

SMILES | Potency | activity change, negative = inhibition
Cn1cc(CCn2cnc(-c3cnn(C)c3)c2-c2ccc(C#N)cc2)cn1 | inactive | –
Cc1ccccc1NC(=O)Nc1ccc(CN2C(=O)N([C@@H](CC(C)C)C(=O)N[C@@H](CC(=O)O)c3ccccc3)C(=O)C2(C)C)cc1 | 31.6 µM (active) | –
C[C@@H](c1ccccc1)N(C(N)=NC#N)c1cccc2ncccc12 | inactive | –
C=CC(C)(O)CC/C=C(\C)C(=O)O[C@@H]1[C@@H](O)[C@H](OC(C)(C=C)CC/C=C(\C)C(=O)O)O[C@H](CO)[C@H]1OC(=O)/C(C)=C/CCC(C)(O)C=C (stereo not given in full) | inactive | –
CC[C@@H](C)[C@H](N)C(=O)N1Cc2ccccc2C1 | inactive | –
CC1(C)CC[C@]2(C(=O)O[C@@H]3O[C@H](CO)[C@@H](O)[C@H](O)[C@H]3O)CC[C@]3(C)C(=CCC4[C@@]5(C)CC[C@H](O[C@H]6O[C@H](CO)[C@@H](O)[C@H](O[C@@H]7O[C@H](CO)[C@@H](O)[C@H](O)[C@H]7O)[C@H]6O)C(C)(C)C5CC[C@]43C)[C@@H]2C1 (stereo not given in full) | inactive | –
CC(O)C1CCC2C3CCC4CC(OC5OC(C(=O)O)C(O)C(O)C5O)CCC4(C)C3CCC12C (stereo not given) | inactive | –
CC(=O)O[C@@H]1CC2C(C)(C)C(=O)C=C[C@]2(C)C2CC[C@]3(C)C(=CC(=O)[C@@H]3c3ccoc3)[C@@]21C (stereo not given in full) | inactive | –
COc1cc2nc(=NC(=O)c3cccnc3)n3c(c2cc1OC)NCC3 | inactive | –
N#Cc1cccc(-c2c[nH]c3ncnc(N4CCOCC4)c23)c1 | inactive | –
C=C1[C@H](OC(C)=O)[C@H]2[C@@H](OC(C)=O)C(C)C[C@]2(OC(C)=O)C(=O)[C@H](C)/C=C/C(C)(C)C(=O)[C@H](OC(=O)C(C)C)[C@H]1OC(C)=O (stereo not given in full) | inactive | –
C[C@]1(OC(=O)/C=C\c2ccc(O)cc2)C[C@@H](O)[C@]2(O)C=CO[C@@H](O[C@@H]3O[C@H](CO)[C@@H](O)[C@H](O)[C@H]3O)C12 (stereo not given in full) | inactive | –
CC1=C2C3OC(=O)C(C)C3(O)CCC2(C)CCC1 (stereo not given) | inactive | –
C=C1C[C@]23C[C@@]1(O)CC[C@H]2[C@@]12C=C[C@H](O)[C@@](C)(C(=O)O1)[C@H]2[C@@H]3C(=O)O | inactive | –
CC(C)CC(=O)O[C@@H]1O[C@H](CO)[C@@H](O[C@H]2O[C@H](C)[C@@H](N[C@H]3C=C(CO)[C@@H](O[C@H]4O[C@H](CO)[C@@H](O[C@H]5O[C@H](CO)[C@@H](O[C@H]6O[C@H](CO)[C@@H](O)[C@H](O)[C@H]6O)[C@H](O)[C@H]5O)[C@H](O)[C@H]4O)[C@H](O)[C@H]3O)[C@H](O)[C@H]2O)[C@H](O)[C@H]1O | inactive | –
NC(=O)[C@H](Cc1ccccc1)NC(=O)[C@H](CCCN=C(N)N)NC(=O)C12CC3CC(CC(C3)C1)C2 | – | -7.71% [at 19.1 µM] (inactive)
O=C(OC(C(F)(F)F)C(F)(F)F)N1CCN(Cc2cccc(Oc3ccccc3)c2)CC1 | inactive | –
COc1c2cc(c(O)c1OC)CCCCC(O)CCc1ccc(O)c-2c1 (stereo not given) | inactive | –
COc1c(C)c(OCC=C(C)C)cc2c1CNC2=O | inactive | –
CC1=CCC(O)C2(C)CCC3C(C)C(=O)OC3C12 (stereo not given) | inactive | –

SMILES | Potency | activity change, negative = inhibition
Cc1onc(-c2c(Cl)cccc2Cl)c1CC(=O)NCc1ccc(OCC(F)(F)F)nc1 | inactive | –
OCC1=C[C@@H](O)[C@@H]2C=CO[C@@H](O[C@@H]3O[C@H](CO)[C@@H](O)[C@H](O)[C@H]3O)[C@H]12 | inactive | –
CCOC(=O)CSc1nc2c(sc3ccccc32)c(=O)n1CCCN1CCCC1 | inactive | –
CC1C(=O)OCC2=CC[N+]3([O-])CCC(OC(=O)C(C)(O)C1(C)O)C23 (stereo not given) | inactive | –
CC1CCC2(C(=O)O)CCC3(C)C(=CCC4C5(C)C[C@@H](O)[C@@H](O)C(C)(CO)C5CCC43C)C2C1(C)O (stereo not given in full) | inactive | –
C=C1CC[C@@]2(OC1)O[C@H]1CC3C4CC=C5C[C@@H](O[C@@H]6O[C@@H](C)[C@H](O)[C@@H](O)[C@H]6O)C[C@@H](O[C@@H]6O[C@H](C)[C@H](O)[C@H](O)[C@H]6O[C@@H]6O[C@@H](C)[C@H](O)[C@@H](O)[C@H]6O)[C@]5(C)C4CC[C@]3(C)[C@H]1[C@@H]2C (stereo not given in full) | inactive | –
C=C1CCC[C@]2(C)CC[C@@](O)(C(=C)C(=O)O)C[C@@H]12 | 11.2 µM (active) | –
C=C1CC2C3(C)C(O)CC(=O)C(C)(C)C3C(O)C(OC(C)=O)C2(C)C2C(=O)OC(C)(C(=O)OC)C(=O)C12C (stereo not given) | inactive | –
C[C@H]1[C@H](C)CC[C@]2(C(=O)O)CC[C@]3(C(=O)O)C(=CCC4[C@@]5(C)CC[C@H](O[C@@H]6O[C@@H](C)[C@H](O)[C@@H](O)[C@H]6O)C(C)(C)C5CC[C@]43C)[C@H]12 (stereo not given in full) | inactive | –
Cc1occc(=O)c1O[C@@H]1O[C@H](CO[C@@H]2OC[C@](O)(CO)[C@H]2O)[C@@H](O)[C@H](O)[C@H]1O | inactive | –
CCCCCOc1ccc(-c2cc(-c3ccc(C(=O)N[C@H]4C[C@@H](O)[C@@H](O)NC(=O)C5[C@@H](O)[C@@H](C)CN5C(=O)C([C@H](O)CC(N)=O)NC(=O)C([C@H](O)[C@@H](O)c5ccc(O)c(OS(=O)(=O)O)c5)NC(=O)C5C[C@@H](O)CN5C(=O)C([C@@H](C)O)NC4=O)cc3)no2)cc1 (stereo partly drawn) (X2-[Orn(4R-OH,5R-OH)][ξThr(3R)][ξPro(4R-OH)][ξhTyr(3S-OH,4S-OH,3'-OSO3H)][ξGln(3R-OH)][X3]; lactam 1-C) | 2.24 µM (active) | –
Cc1cc(CO)c(O)c(C(=O)CC2CC(=O)NC(=O)C2)c1 | inactive | –
CC(C)=CC[C@H]1O[C@]2(O)C([C@H]3CCC4[C@@]5(C)CC[C@H](O[C@@H]6O[C@H](CO)[C@H](O)[C@H](O[C@@H]7O[C@H](CO)[C@@H](O)[C@H](O)[C@H]7O)[C@H]6O[C@@H]6O[C@@H](C)[C@H](O)[C@@H](O)[C@H]6O)C(C)(C)C5CC[C@@]4(C)[C@]3(C)[C@H]2O)[C@@]1(C)O (stereo not given in full) | inactive | –
COC(=O)C1=CO[C@@H](O[C@@H]2O[C@H](CO)[C@@H](O)[C@H](O)[C@H]2O)[C@H]2[C@@H]1[C@H](O)C[C@]2(C)O | inactive | –
C/C=C1/CC2C(=O)Nc3cc(O)c(OC)cc3C(=O)N2C1 (stereo not given) | inactive | –
CC(=O)OC[C@@]12C(=O)C[C@@H](C)[C@]3(C[C@@H](c4ccoc4)OC3=O)[C@H]1CC[C@H](OC(C)=O)[C@]21CO1 | inactive | –
CCc1nnc(NS(=O)(=O)c2ccc(NC(=S)NC(=O)/C=C/c3ccc(F)cc3)cc2)s1 | 3.16 µM (active) | –
C=C1CCC(OC(C)=O)C2(C)CC3OC(=O)C(C)=C3CC12 (stereo not given) | inactive | –
CC1=C(C)C(=O)OC(C(C)C2C(O)CC3C4C5OC5C5(O)CC(OC6OC(CO)C(OC7OC(C)C(O)C(O)C7O)C(O)C6O)CC(O)C5(C)C4CCC32C)C1 (stereo not given) | inactive | –
CCC/C=C1\OC(=O)C2=C1CCC(O)C2O (stereo not given) | inactive | –
